According to PubChem BioAssay:
Calls of active or inactive are those of the source.

Experiments:
[1] = system: Human papillomavirus type 1a protein E7 (residues 44-93); test: HPV1a E7 fragment binders on microarrays, primary screen, biochemical, small-molecule microarray, residues 44-93, 635 nm fluorescence (AID 1108); settings: small-molecule microarray binding, fluorescence 635 nm; higher = more signal;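 also: E7 fragment applied at 1 µg/mL in TBST for 1 h at 4 C; score combines spot fluorescence with its signal to noise ratio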
[2] = modulators of HCV replicon luciferase signal, primary screen, HCV replication inhibitor project, Huh7 cells, luciferase reporter (AID 1109); settings: 48 h, higher = more signal;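 also: huh7 hepatoma cells harbouring a luciferase neomycin HCV replicon reporter; luciferase luminescence as measure of HCV replicon replication; test concentration not given here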
[3] = molecular target: Left-right determination factor 2 (Homo sapiens) (UniProt O00292); test: LEFTY2 binders on small-molecule microarrays, primary screen, biochemical, small-molecule microarray, 635 nm fluorescence scan (AID 1110); settings: LEFTY2 binding, higher = more signal
[4] = molecular target: Calmodulin-1 (Homo sapiens) (UniProt P0DP23); test: CALM1 binders on microarrays, EGTA buffer, profiling panel, biochemical, small-molecule microarray, Cy5-labelled CALM1 (AID 1111); settings: Cy5-CALM1 binding fluorescence, higher = more signal;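 also: labelled calmodulin applied in Tris saline Tween buffer holding calcium plus EGTA and DTT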
[5] = molecular target: Calmodulin-1 (Homo sapiens) (UniProt P0DP23); test: calcium-bound CALM1 binders on microarrays, profiling panel, artefact control for SMM control-protein annotation, biochemical, small-molecule microarray, Cy5-labelled CALM1, plus calcium (AID 1112); settings: Cy5-CALM1 binding fluorescence, higher = more signal;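 also: score merges spot fluorescence with signal to noise from triplicate slides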
[6] = small-molecule microarray binders of probe aWnt5a, primary screen, biochemical, biotinylated probe, 635/667 nm fluorescence (AID 1113); settings: higher = more signal;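 also: score merges 667 nm fluorescence intensity with signal-to-noise per printed feature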
[7] = small-molecule microarray binders of probe aShh, primary screen, biochemical, biotinylated probe, 635/667 nm fluorescence (AID 1114); settings: higher = more signal;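 also: probe is biotin-labelled aShh protein from a stem cell growth factor screen; measures binding of labelled protein to compounds printed on the slide; score merges feature fluorescence at 667 nm with signal-to-noise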
[8] = small-molecule microarray binders of probe aNog, primary screen, biochemical, biotinylated probe, 635/667 nm fluorescence (AID 1115); settings: higher = more signal;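 also: probe is biotinylated aNog protein used at 0.15 µg/mL for 1 h at 4 C; z-score combines 667 nm fluorescence of each spot with its signal to noise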
[9] = molecular target: Torsin-1A-interacting protein 1 (Homo sapiens) (UniProt Q5JTV8); test: LAP1 binders from COS7 cell lysate, primary screen, small-molecule microarray, 635/667 nm fluorescence (AID 1116); settings: COS7-hLAP1 lysate binding, 635 nm fluorescence, higher = more signal
[10] = molecular target: Alpha-bungarotoxin (Bungarus multicinctus) (UniProt P60615); test: alpha-bungarotoxin binders on microarray, profiling panel, artefact control for SMM control protein annotation, biochemical, small-molecule microarray, Alexa647 label, 635/667 nm fluorescence (AID 1117); settings: alpha-BTX-A647 binding fluorescence, higher = more signal
[11] = molecular target: Albumin (Bos taurus) (UniProt P02769); test: bovine serum albumin binders on microarray, profiling panel, artefact control for SMM control protein annotation, biochemical, small-molecule microarray, Alexa647 label, 635/667 nm fluorescence (AID 1118); settings: BSA-A647 binding, fluorescence 635 nm, higher = more signal;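 also: score merges 667 nm emission intensity and signal-to-noise per printed compound spot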
[12] = small-molecule microarray binders of probe aXIP, primary screen, biochemical, NeuroSMM set, 635/667 nm fluorescence (AID 1119); settings: higher = more signal, called active from +8 up or from −8 down;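 also: probe is the protein aXip251-270 applied at 1 µg/mL to compound-printed slides; binding of probe to printed compounds measured as 667 nm fluorescence plus signal to noise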
[13] = small-molecule binders of probe aNOTCH3, primary screen, biochemical, small-molecule microarray, 635/667 nm fluorescence (AID 1120); settings: higher = more signal;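 also: probe is a biotin-tagged antibody raised against NOTCH3 rather than NOTCH3 protein; score merges spot fluorescence near 667 nm with spot signal to noise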
[14] = small-molecule binders of probe aNOTCH2, primary screen, biochemical, small-molecule microarray, 635/667 nm fluorescence (AID 1121); settings: higher = more signal;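 also: score merges feature fluorescence read at 667 nm with its signal to noise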
[15] = molecular target: Carbonic anhydrase 2 (Homo sapiens) (UniProt P00918); test: CAII small-molecule binders, profiling panel, biochemical, small-molecule microarray, Alexa647-labelled CAII (AID 1122); settings: CAII-A647 binding fluorescence, higher = more signal
[16] = COS7 lysate on small-molecule microarray, probe aHis, 635 nm (AID 1123); settings: COS7 cell lysate, fluorescence, higher = more signal;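 also: z-score combines 667nm fluorescence intensity with signal-to-noise per printed compound spot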
[17] = compound binding in COS7 lysate, probe aLAP1, primary screen, cell lysate, small-molecule microarray (AID 1124); settings: probe aLAP1, fluorescence, higher = more signal;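 also: lysate comes from COS7 cells expressing LAP1 and is applied at 0.3 µg/mL; score merges spot fluorescence near 667 nm with signal-to-noise over triplicate slides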
[18] = system: Sam68 (KHDRBS1); test: Sam68 small-molecule binders, primary screen, biochemical, small-molecule microarray, 635 nm fluorescence (AID 1125); settings: small-molecule microarray binding, higher = more signal;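 also: score merges 667 nm channel intensity with signal to noise over triplicate slides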
[19] = system: Chordin-like protein 2 (CHRDL2); test: CHRDL2 small-molecule binders, primary screen, biochemical, small-molecule microarray, 635 nm fluorescence (AID 1126); settings: small-molecule microarray binding, fluorescence 635 nm; higher = more signal;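 also: printed compound slides probed with Chrdl2 protein at 4 µg/mL for 1 h at 4 C; score merges 667 nm emission intensity with signal to noise over three replicate slides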
[20] = molecular target: Concanavalin-A (Canavalia ensiformis) (UniProt P02866); test: ConA small-molecule binders, primary screen, artefact control for SMM control protein annotation, biochemical, small-molecule microarray, Alexa647 label, 635 nm (AID 1127); settings: ConA-A647 binding fluorescence, higher = more signal;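 also: z combines 667 nm emission intensity with signal-to-noise across three replicate slides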
Concanavalin-A (Canavalia ensiformis), sequence (P02866 whole entry, looked up): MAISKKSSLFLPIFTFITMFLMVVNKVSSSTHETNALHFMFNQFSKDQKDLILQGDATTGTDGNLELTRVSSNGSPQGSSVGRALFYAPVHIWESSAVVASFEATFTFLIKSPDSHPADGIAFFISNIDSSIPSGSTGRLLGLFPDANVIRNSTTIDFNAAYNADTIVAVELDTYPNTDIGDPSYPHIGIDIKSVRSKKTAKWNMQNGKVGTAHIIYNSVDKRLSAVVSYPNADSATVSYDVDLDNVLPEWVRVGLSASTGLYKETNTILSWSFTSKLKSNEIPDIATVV

Torsin-1A-interacting protein 1 (Homo sapiens), sequence (Q5JTV8 whole entry, looked up): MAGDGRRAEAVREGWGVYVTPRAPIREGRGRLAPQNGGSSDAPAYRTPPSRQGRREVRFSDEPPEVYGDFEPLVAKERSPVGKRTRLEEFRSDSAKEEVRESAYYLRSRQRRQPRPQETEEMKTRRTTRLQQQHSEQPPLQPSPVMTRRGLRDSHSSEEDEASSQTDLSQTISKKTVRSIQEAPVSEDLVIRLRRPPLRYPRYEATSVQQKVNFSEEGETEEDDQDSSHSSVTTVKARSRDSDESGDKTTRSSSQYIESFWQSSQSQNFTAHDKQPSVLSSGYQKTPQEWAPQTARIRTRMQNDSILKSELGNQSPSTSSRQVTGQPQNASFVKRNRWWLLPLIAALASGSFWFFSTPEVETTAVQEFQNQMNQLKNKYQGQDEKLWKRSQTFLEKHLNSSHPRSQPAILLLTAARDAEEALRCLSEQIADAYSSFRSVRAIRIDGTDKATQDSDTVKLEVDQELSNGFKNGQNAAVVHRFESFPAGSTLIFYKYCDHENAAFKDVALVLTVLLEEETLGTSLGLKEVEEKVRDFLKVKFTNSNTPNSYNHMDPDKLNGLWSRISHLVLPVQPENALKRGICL
Left-right determination factor 2 (Homo sapiens), sequence (O00292 whole entry, looked up): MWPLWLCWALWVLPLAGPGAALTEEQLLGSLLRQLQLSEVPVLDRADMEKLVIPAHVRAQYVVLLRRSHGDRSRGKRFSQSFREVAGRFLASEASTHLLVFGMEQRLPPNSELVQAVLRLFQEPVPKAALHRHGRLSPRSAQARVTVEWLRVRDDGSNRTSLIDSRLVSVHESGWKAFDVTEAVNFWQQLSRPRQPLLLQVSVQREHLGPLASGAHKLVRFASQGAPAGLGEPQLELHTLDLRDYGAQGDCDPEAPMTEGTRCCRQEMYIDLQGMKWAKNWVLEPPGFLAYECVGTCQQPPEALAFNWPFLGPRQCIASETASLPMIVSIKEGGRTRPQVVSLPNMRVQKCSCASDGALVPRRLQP
Alpha-bungarotoxin (Bungarus multicinctus), sequence (P60615 whole entry, looked up): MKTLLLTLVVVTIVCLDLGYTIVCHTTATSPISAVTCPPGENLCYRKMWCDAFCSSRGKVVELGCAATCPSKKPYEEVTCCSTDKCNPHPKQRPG
Albumin (Bos taurus), sequence (P02769 whole entry, looked up): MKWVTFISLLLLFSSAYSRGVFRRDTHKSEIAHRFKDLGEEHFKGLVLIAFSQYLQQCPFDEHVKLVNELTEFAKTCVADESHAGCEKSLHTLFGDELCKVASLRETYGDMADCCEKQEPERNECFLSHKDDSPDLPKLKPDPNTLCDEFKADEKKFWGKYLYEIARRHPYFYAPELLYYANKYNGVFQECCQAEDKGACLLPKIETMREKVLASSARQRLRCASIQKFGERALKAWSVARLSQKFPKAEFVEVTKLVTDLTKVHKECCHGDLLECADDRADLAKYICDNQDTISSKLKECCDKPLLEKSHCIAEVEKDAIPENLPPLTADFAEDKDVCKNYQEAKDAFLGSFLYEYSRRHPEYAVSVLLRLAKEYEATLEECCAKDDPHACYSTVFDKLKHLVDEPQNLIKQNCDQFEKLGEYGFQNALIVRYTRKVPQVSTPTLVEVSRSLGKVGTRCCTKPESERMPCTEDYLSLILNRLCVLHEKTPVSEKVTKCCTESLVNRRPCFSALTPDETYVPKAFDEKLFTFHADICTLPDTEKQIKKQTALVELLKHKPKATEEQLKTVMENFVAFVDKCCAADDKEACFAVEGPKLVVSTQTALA

| Structure (SMILES) | composite z-score [1] | z-score [2] | composite z-score [3] | composite z-score [4] | composite z-score [5] | composite z-score [6] | composite z-score [7] | composite z-score [8] | composite z-score [9] | composite z-score [10] | composite z-score [11] | composite Z-score [12] | composite z-score [13] | composite z-score [14] | composite z-score [15] | composite z-score [16] | composite z-score [17] | composite z-score [18] | composite z-score [19] | composite z-score [20] |
| --- | --- | --- | --- | --- | --- | --- | --- | --- | --- | --- | --- | --- | --- | --- | --- | --- | --- | --- | --- | --- |
| COCCNC(=O)OCC1CCCC2(CC(OC(=O)NCc3ccc4c(c3)OCO4)CC(CCC(=O)N[C@@H](C)C(=O)OC)O2)O1 (stereo not given in full) | 0.953 | -1.26 | 0.65 | 0.332 | -0.431 | -0.0819 | -0.0553 | -0.0645 | 0.376 | 0.804 | 0.0746 | 0.161 (inactive) | -0.0164 | -0.0666 | 0.234 | 0.678 | -0.0692 | 1.3 | 0.454 | 1.02 |
| CO[C@@H]1COC(=O)CC=C[C@@H](C)[C@H](OC)COC(=O)[C@@H](C)COC(=O)CC=C[C@H]1C | -0.82 | 0.0811 | 0.889 | -0.618 | -1.59 | -0.237 | -0.0553 | -0.284 | 0.263 | -0.864 | -0.797 | 0.0068 (inactive) | -0.055 | -0.124 | -0.679 | -0.824 | -0.0936 | -0.983 | 1.47 | -0.423 |
| COc1ccc(O[C@@H]2[C@H](O)CO[C@@H]2C=Cc2ccccc2)cc1 | 0.16 | 0.238 | 0.138 | 0.0425 | -0.665 | -0.148 | -0.399 | -0.111 | 0.288 | 0.369 | -0.0176 | 0.0831 (inactive) | -0.0343 | -0.115 | -0.053 | -0.39 | 0.0909 | 0.0255 | 0.211 | 0.37 |
| O=C1CCCC=C1C(O)CCCCBr (stereo not given) | 0.619 | -4.22 | -0.0175 | 1.35 | 0.403 | -0.124 | 0.191 | -0.438 | 0.293 | 2.09 | 0.956 | 1.36 (inactive) | 0.0242 | 0.0377 | 0.778 | 1.1 | -0.101 | 0.381 | 0.0069 | 1.09 |
| CC(CCN1CCc2nc(-c3ccccc3)c(-c3ccccc3)cc2C1)=NOC[C@@H](O)COCc1ccco1 | 0.58 | -1.11 | 0.718 | -0.216 | -0.625 | -0.0346 | 0.0048 | -0.0524 | 0.323 | 0.365 | 0.148 | 0.0366 (inactive) | 0.062 | -0.153 | 0.0111 | 0.197 | -0.202 | 1.08 | 1.03 | 0.501 |
| CC(C)=CCCC(C)=CCON=C1C[C@@H](O)[C@@H](O)[C@@H]2[C@@H]3C(=O)N(c4cccc(Oc5ccccc5)c4)C(=O)[C@@H]3CC[C@@H]12 | 1.21 | -1.36 | 0.353 | 0.33 | -0.126 | -0.13 | -0.0064 | -0.287 | 0.444 | 0.305 | 0.633 | -0.174 (inactive) | -0.0026 | -0.0686 | 0.112 | 0.956 | -0.0676 | 0.877 | 0.418 | 0.0876 |
